# Shown is part of a subset that was picked to be rich in the strongest signals.
# Key:
# Experiment in all cases: glycan array binding signal (z-score within array); higher = stronger binding
# Conditions in all cases: glycan notation: IUPAC condensed, linker removed
# [1] = biological target: Fuc(a1-2)Gal(b1-3)GlcNAc(b1-2)Man(a1-3)[Fuc(a1-2)Gal(b1-3)GlcNAc(b1-2)Man(a1-6)]Man(b1-4)GlcNAc(b1-4)GlcNAc
# Outline: (§1)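 The Consortium for Functional Glycomics database supplied 3228 glycan arrays, of which those lacking an available protein sequence were dropped. The binding signal, a within-array Z-score, was averaged across arrays of the same protein sequence and across linkers. Negative scores can be read as non-binding.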
# [2] = biological target: Fuc(a1-2)Gal(b1-3)GlcNAc(b1-3)[Fuc(a1-2)Gal(b1-3)GlcNAc(b1-6)]GalNAc
# Outline: as §1
# [3] = biological target: Fuc(a1-2)[Gal(a1-3)]Gal(b1-3)GalNAc
# Outline: as §1
# [4] = biological target: Fuc(a1-2)[Gal(a1-3)]Gal(b1-4)[Fuc(a1-3)]GlcNAc(b1-3)GalNAc
# Outline: as §1
# [5] = biological target: Fuc(a1-2)[GalNAc(a1-3)]Gal(b1-4)GlcNAc(b1-2)Man(a1-3)[Fuc(a1-2)[GalNAc(a1-3)]Gal(b1-4)GlcNAc(b1-2)Man(a1-6)]Man(b1-4)GlcNAc(b1-4)[Fuc(a1-6)]GlcNAc
# Outline: as §1
# [6] = biological target: Fuc(a1-2)[GalNAc(a1-4)]Gal(b1-4)GlcNAc
# Outline: as §1
# [7] = biological target: Gal(a1-3)Gal(b1-3)GlcNAc(b1-6)GalNAc
# Outline: as §1
# Gal(a1-3)Gal(b1-4)Glc = biological target: Gal(a1-3)Gal(b1-4)Glc
# Outline: as §1
# [8] = biological target: Gal(a1-4)Gal(b1-3)GlcNAc(b1-2)Man(a1-3)[Gal(a1-4)Gal(b1-3)GlcNAc(b1-2)Man(a1-6)]Man(b1-4)GlcNAc(b1-4)GlcNAc
# Outline: as §1
# [9] = biological target: Gal(a1-4)Gal(b1-4)GlcNAc(b1-2)Man(a1-3)[Gal(a1-4)Gal(b1-4)GlcNAc(b1-2)Man(a1-6)]Man(b1-4)GlcNAc(b1-4)GlcNAc
# Outline: as §1
# [10] = biological target: Gal(b1-3)GalNAc(b1-4)Gal(b1-4)Glc
# Outline: as §1
# [11] = biological target: Gal(b1-3)GlcNAc(b1-3)Gal(b1-4)GlcNAc(b1-2)Man(a1-3)[Gal(b1-3)GlcNAc(b1-3)Gal(b1-4)GlcNAc(b1-2)Man(a1-6)]Man(b1-4)GlcNAc(b1-4)GlcNAc
# Outline: as §1
# [12] = biological target: Gal(b1-3)[Fuc(a1-4)]GlcNAc(b1-2)Man(a1-3)[Gal(b1-3)[Fuc(a1-4)]GlcNAc(b1-2)Man(a1-6)]Man(b1-4)GlcNAc(b1-4)[Fuc(a1-6)]GlcNAc
# Outline: as §1
# [13] = biological target: Gal(b1-3)[Fuc(a1-4)]GlcNAc(b1-6)GalNAc
# Outline: as §1
# [14] = biological target: Gal(b1-4)GlcNAc(b1-2)Man(a1-3)[GlcNAc(b1-4)][Gal(b1-4)GlcNAc(b1-2)Man(a1-6)]Man(b1-4)GlcNAc(b1-4)GlcNAc
# Outline: as §1
# [15] = biological target: Gal(b1-4)GlcNAc(b1-3)Gal(b1-4)GlcNAc(b1-2)Man(a1-3)[Gal(b1-4)GlcNAc(b1-3)Gal(b1-4)GlcNAc(b1-2)Man(a1-6)]Man(b1-4)GlcNAc(b1-4)GlcNAc
# Outline: as §1
# [16] = biological target: Gal(b1-4)GlcNAc(b1-3)Gal(b1-4)GlcNAc(b1-2)[Gal(b1-4)GlcNAc(b1-3)Gal(b1-4)GlcNAc(b1-6)]Man(a1-6)[Gal(b1-4)GlcNAc(b1-3)Gal(b1-4)GlcNAc(b1-2)Man(a1-3)]Man(b1-4)GlcNAc(b1-4)GlcNAc
# Outline: as §1
# [17] = biological target: Gal(b1-4)GlcNAc(b1-3)Gal(b1-4)GlcNAc(b1-2)[Gal(b1-4)GlcNAc(b1-3)Gal(b1-4)GlcNAc(b1-6)]Man(a1-6)[Gal(b1-4)GlcNAc(b1-3)Gal(b1-4)GlcNAc(b1-2)Man(a1-3)]Man(b1-4)GlcNAc(b1-4)[Fuc(a1-6)]GlcNAc
# Outline: as §1
# [18] = biological target: Gal(b1-4)GlcNAc(b1-3)Gal(b1-4)GlcNAc(b1-3)Gal(b1-4)GlcNAc(b1-3)Gal(b1-4)GlcNAc(b1-2)Man(a1-3)[Gal(b1-4)GlcNAc(b1-3)Gal(b1-4)GlcNAc(b1-3)Gal(b1-4)GlcNAc(b1-3)Gal(b1-4)GlcNAc(b1-2)Man(a1-6)]Man(b1-4)GlcNAc(b1-4)[Fuc(a1-6)]GlcNAc
# Outline: as §1
# [19] = biological target: Gal(b1-4)GlcNAc(b1-3)Gal(b1-4)GlcNAc(b1-3)Gal(b1-4)GlcNAc(b1-3)Gal(b1-4)GlcNAc(b1-2)[Gal(b1-4)GlcNAc(b1-3)Gal(b1-4)GlcNAc(b1-3)Gal(b1-4)GlcNAc(b1-3)Gal(b1-4)GlcNAc(b1-6)]Man(a1-6)[Gal(b1-4)GlcNAc(b1-3)Gal(b1-4)GlcNAc(b1-3)Gal(b1-4)GlcNAc(b1-3)Gal(b1-4)GlcNAc(b1-2)Man(a1-3)]Man(b1-4)GlcNAc(b1-4)[Fuc(a1-6)]GlcNAc
# Outline: as §1
# [20] = biological target: Gal(b1-4)GlcNAc(b1-3)Gal(b1-4)GlcNAc(b1-3)Gal(b1-4)GlcNAc(b1-3)Gal(b1-4)GlcNAc(b1-3)Gal(b1-4)GlcNAc(b1-2)[Gal(b1-4)GlcNAc(b1-3)Gal(b1-4)GlcNAc(b1-3)Gal(b1-4)GlcNAc(b1-3)Gal(b1-4)GlcNAc(b1-3)Gal(b1-4)GlcNAc(b1-6)]Man(a1-6)[Gal(b1-4)GlcNAc(b1-3)Gal(b1-4)GlcNAc(b1-3)Gal(b1-4)GlcNAc(b1-3)Gal(b1-4)GlcNAc(b1-3)Gal(b1-4)GlcNAc(b1-2)Man(a1-3)]Man(b1-4)GlcNAc(b1-4)[Fuc(a1-6)]GlcNAc
# Outline: as §1
# [21] = biological target: Gal(b1-4)GlcNAc(b1-3)Gal(b1-4)GlcNAc(b1-3)[Gal(b1-4)GlcNAc(b1-3)Gal(b1-4)GlcNAc(b1-6)]GalNAc
# Outline: as §1
# [22] = biological target: Gal(b1-4)GlcNAc(b1-3)Gal(b1-4)GlcNAc(b1-6)[Gal(b1-3)]GalNAc
# Outline: as §1
binder,measurement,setting,value
GS14009A-pdi-495-27-495 (Parabacteroides distasonis) (protein) FEEVNTDPDSPTDVPTTNLLAYSLYYTSYRLYDRWFAMDEPMTFCGYASKMTYIDESRYNFRTGVQDTNWEYLYRILNNLKDIEKRATFNETPNMLNVSKVMQVHLMQVATDRWRDVPYTDAAKMTDGILQPKYDKQEDIYPGLLATLKEAADGFADGGSDDLGEGDLLFGGDIEKWQRYCNSMRLRLAMRISEVSPALAKETVEEVMGNPTKYPIMESNDDNAFFWWIGTDPNYYEPMADGYRTRKTEYCAADVIVDHMNTREDPRRSSYFQPTKESVEAGEPKYVGYTIGAKANAVASKYSIWGARFFTDLAGFSPYMRVAEPWFCVAEASMLGWNTGISAEDAYNKAVTYSMEENSVSAEDIADYLANAGKFTNDKKQIYYEEWVAMFKQGMEGWSLYRRTGVPDNLYPAPGRPANYSNHNVPPFRSPYPDKERNLNNANCAPFDAEVVDNLWGKQMWWDTRTGVH,glycan array binding signal (z-score),[1],2.57
same,glycan array binding signal (z-score),[2],-0.336
same,glycan array binding signal (z-score),[3],0.023
same,glycan array binding signal (z-score),[4],-0.109
same,glycan array binding signal (z-score),[5],2.8
same,glycan array binding signal (z-score),[6],-0.532
same,glycan array binding signal (z-score),[7],-0.003
same,glycan array binding signal (z-score),Gal(a1-3)Gal(b1-4)Glc,-0.017
same,glycan array binding signal (z-score),[8],2.33
same,glycan array binding signal (z-score),[9],2.23
same,glycan array binding signal (z-score),[10],0.001
same,glycan array binding signal (z-score),[11],4.58
same,glycan array binding signal (z-score),[12],1.2
same,glycan array binding signal (z-score),[13],0.634
same,glycan array binding signal (z-score),[14],15.2
same,glycan array binding signal (z-score),[15],0.299
same,glycan array binding signal (z-score),[16],10.6
same,glycan array binding signal (z-score),[17],0.552
same,glycan array binding signal (z-score),[18],0.445
same,glycan array binding signal (z-score),[19],7.28
same,glycan array binding signal (z-score),[20],3.33
same,glycan array binding signal (z-score),[21],0.573
same,glycan array binding signal (z-score),[22],-0.044

# — the supplement of paper PMC8728848
